A number with no mark means an inactive call. Results filed as inconclusive are left out. Active and inactive are the calls of the source. Unless noted, calls come from the whole dose curve; as a rule, active = well fitted curve in the direction sought with a large enough effect; inconclusive = small, poorly fitted or top-dose-only effect, or another doubt; inactive = no such curve, though single readings can be large; an effect the other way counts as inactive or inconclusive.

Data on 2 compounds can be found in PubChem BioAssay (NCATS).

Assay [1] has as its target Lysosomal acid glucosylceramidase (Homo sapiens) (UniProt P04062). In words: Glucocerebrosidase-p2 (AID 348; in the data active = potency below about 10 µM; note: potency is the fitted concentration of half-maximal effect). The settings on record: purified GBA, blue fluorogenic substrate, 40 min. The method in brief: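 Normal human glucocerebrosidase (0.2 nM) with blue fluorogenic substrate (80 uM final) in citrate/phosphate pH 5.9 with 10mM sodium taurocholate, 0.01% tween-20; 40 min RT, NaOH/glycine stop; fluorescence Ex 365/Em 440; AC50 from a titration from 0.6 nM upwards.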

Assay [2] can be described thus: AP1 Signaling Pathway (AID 357; active = well fitted curve in either direction with a large enough effect, not every such curve was filed as active;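 note: ME-180 reporter cells stimulated with EGF at its EC50 level; % is set by controls: 0 for no effect and ±100 for the full control effect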). To be noted: ME-180 AP-1-bla reporter, EGF-induced, beta-lactamase ratio, 5 h; at 7.69 µM (top of the series) unless noted. The method in brief: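 First, ME-180 AP-1-bla cells were cultured overnight at 37 °C in low-serum Opti-MEM. Next, titrated compounds with EC50 EGF were incubated 5 hours. Finally, CCF4 was added for 2.5 hours and the 460/530 nm ratio recorded.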

Assay [3] deals with Cytochrome P450 1A2 (Homo sapiens) (UniProt P05177). The assay is described as follows: p450-cyp1a2 (AID 410; calls by dose curve; note: potency is the fitted concentration of half-maximal effect). The settings on record: recombinant CYP1A2, luciferin-ME demethylation, luminescence; series mostly up to 57 µM. The method in brief: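 20nM CYP1A2, 100uM Luciferin-ME (=Km), 100mM KPO4; cpd 10 min RT; +NADPH regen, 60 min RT; stop/detect 20 min; luminescence. Normalized to furafylline 57 uM = full inhibition.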

Assay [4] is described as follows: NFAT Signaling Pathway (AID 444; active = well fitted curve in either direction with a large enough effect, not every such curve was filed as active;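 note: carbachol stimulus at about its EC50 of 1 µM final; % is set by controls: 0 for no effect and ±100 for the full control effect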). To be noted: Jurkat NFAT-bla M1, carbachol, beta-lactamase ratio, 5 h; at 7.69 µM (top of the series) unless noted. The method in brief:
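Read-out: CCF4 FRET ratio (460 nm/530 nm) after 1 h RT dye loading, used for %activity and AC50 from titration series. Cells: Jurkat NFAT-β-lactamase/M1 line, treated with compound plus 1 uM carbachol for 5 h, 37 °C.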

The nature of assay [5]: Stat Signaling Pathway (AID 446; active = well fitted curve in either direction with a large enough effect, not every such curve was filed as active;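 note: ME-180 cervical cancer cells given 40 pM IL-6 alongside compound; SIE-controlled beta-lactamase reporter measured as 460/530 nm FRET emission ratio; % is set by controls: 0 for no effect and ±100 for the full control effect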). The settings on record: ME-180 (cervical carcinoma) SIE beta-lactamase reporter, IL-6 stimulated, 5 h; at 7.69 µM (top of the series) unless noted. An outline of the steps:
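Normalization used AC90 stimulation (300 pM IL-6) and AC90 inhibition (125 nM pan-JAK inhibitor at 40 pM IL-6). The underlying signal is SIE-driven beta-lactamase in ME-180 cells after 5 h IL-6 exposure with compound.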

Assay [6] concerns the target Glucocorticoid receptor (Homo sapiens) (UniProt P04150). The assay is described as follows: GR-GFP Redistribution (AID 450;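 active = compounds whose dose series gives a full or clear partial fitted curve of increased nuclear translocation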; note: potency is the fitted concentration of half-maximal effect). The settings on record: U2OS GR-GFP nuclear translocation, laser cytometry, 2 h.
For assay [7] the target is unchanged. In words: GR-EFC Redistribution (AID 451; calls by dose curve; note: potency is the fitted concentration of half-maximal effect). The settings on record: CHO-K1 GR-EFC translocation, beta-gal luminescence, 2 h. The method in brief: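 Translocation of GR-ED fusion to nuclear EA restores b-gal, read by luminescence after 1 h room-temperature detection. Engineered CHO-K1 biosensor cells, 1,000/well, exposed 2 h at 37 C to titrations up to 46 uM final.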

Assay [8] deals with Mitogen-activated protein kinase 10 (Mus musculus) (UniProt Q61831). In words: JNK3 AlphaScreen Assay (AID 530; active = well fitted curve in either direction with a large enough effect, not every such curve was filed as active;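 note: kinase came from lysate of stimulated human HepG2 cells; signal reports phosphorylation of biotinylated GST-cJun 1-79 at Ser73 with 10 µM ATP; % is set by controls: 0 for no effect and ±100 for the full control effect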). To be noted: JNK3 lysate, c-Jun phosphorylation; series mostly up to 57.1 µM. The method in brief: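 Kinase buffer: 20 mM Tris-HCl pH 7.6, 10 mM MgCl2, 1 mM DTT, 0.1 mM Na3VO4, 0.01% Tween-20; ATP 10 uM. Substrate biotin-GST-cJun(1-79), enzyme from activated HepG2 lysates. Detection by Ser73 phospho-antibody AlphaScreen.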

In assay [9] the target is Cytochrome P450 3A4 (Homo sapiens) (UniProt P08684). The assay is described as follows: qHTS Assay for Inhibitors and Substrates of Cytochrome P450 3A4 (AID 884). Note: potency is the fitted concentration of half-maximal effect; nearly all actives have a fitted effect of over 50% in size. The settings on record: recombinant CYP3A4, Luciferin-PPXE luminescence; series mostly up to 57.1 µM. The method in brief:
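Luminescent readout of luciferin produced by CYP3A4 (20 nM) dealkylation of Luciferin-PPXE, 25 uM (its KM). NADPH-driven reaction ran 60 min at RT after 10 min compound preincubation; data scaled to 57 uM ketoconazole as 100% inhibition.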

For assay [10] the target is unchanged. In words: qHTS Assay for Activators of Cytochrome P450 3A4 (AID 885). Note: nearly all actives have a fitted effect of over 65% in size. To be noted: recombinant CYP3A4, Luciferin-PPXE luminescence, 60 min; series mostly up to 57.1 µM. The method in brief:
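Human CYP3A4 dealkylates Luciferin-PPXE to luciferin, which luciferase detection converts to light. Substrate was at its KM (25uM), buffer 200mM KPO4, reaction 60 min at RT.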

In assay [11] the target is Cytochrome P450 2D6 (Homo sapiens) (UniProt P10635). The assay is described as follows: qHTS Assay for Inhibitors and Substrates of Cytochrome P450 2D6 (AID 891). Note: potency is the fitted concentration of half-maximal effect; nearly all actives have a fitted effect of over 60% in size. To be noted: recombinant CYP2D6, luciferin-ME EGE luminescence; series mostly up to 57.1 µM. The method in brief: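 Luminescent read-out of luciferin formed by 5 nM human CYP2D6 demethylating 30 uM Luciferin-ME EGE (Km level) over 60 min at room temperature after NADPH regeneration addition. Data normalized to full inhibition by 1.43 uM quinidine.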

The target of assay [12] is Dual specificity protein kinase CLK4 (Homo sapiens) (UniProt Q9HAZ1). The assay is described as follows: qHTS Assay for Inhibitors of CDC-like Kinase 4 (Kinase-Glo Assay) (AID 1770). Note: potency is the fitted concentration of half-maximal effect; nearly all actives have a fitted effect of over 65% in size. To be noted: recombinant Clk4, Kinase-Glo ATP depletion luminescence; series mostly up to 66.7 µM. The method in brief: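 Clk4 25 nM, RS peptide 100 uM, ATP 1 uM, pH 7.5 Tris, 10 mM MgCl2, 2.5 mM DTT; 4.5 h RT; ATP depletion read by Kinase-Glo luminescence.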

For assay [13] the target is unchanged. The assay is described as follows: qHTS Assay for Inhibitors of CDC-like Kinase 4 (ADP-Glo Assay) (AID 1771). Note: potency is the fitted concentration of half-maximal effect; nearly all actives have a fitted effect of over 70% in size. To be noted: recombinant CLK4, ADP-Glo luminescence; series mostly up to 80 µM. An outline of the steps:
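25 nM Clk4, 100 uM RS peptide, 1 uM ATP (final); 2 mM MgCl2, 0.5 mM EGTA, 2.5 mM DTT, 0.01% Triton X-100; 1 hr RT. ADP-Glo readout: ATP depletion 45 min, conversion/luciferase 30 min, luminescence.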

Assay [14] shares this target. In words: qHTS Assay for Inhibitors of CDC-like Kinase 4 (ADP-FP Assay) (AID 1795). Note: potency is the fitted concentration of half-maximal effect; nearly all actives have a fitted effect of over 60% in size. To be noted: Transcreener ADP fluorescence polarization; series mostly up to 50 µM. An outline of the steps: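 Kinase activity was followed as ADP output, converted from fluorescence polarization with a calibration curve. Reactions ran one hour at low ATP (1 uM) with RS peptide substrate.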

The target of assay [15] is Ubiquitin carboxyl-terminal hydrolase 1 (Homo sapiens) (UniProt O94782). The assay is described as follows: Inhibitors of USP1/UAF1: Pilot qHTS (AID 504865).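 Note: rhodamine fluorescence freed from ubiquitin-rhodamine substrate followed over time; top concentration of the series differs between compounds; % is set by controls: 0 for no effect and ±100 for the full control effect; nearly all actives have a fitted effect of over 35% in size.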 To be noted: purified USP1/UAF1, Ub-rhodamine cleavage fluorescence; series mostly up to 54.9 µM. The method in brief: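 Enzyme-free wells gave the negative control, while test wells held 1nM USP1/UAF1 preincubated with compound for 15 min at room temperature. Ub-Rho at 150nM final started the reaction, and fluorescence at 480/540 nm was recorded kinetically.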

Assay [16] addresses Calcium and integrin-binding protein 1 (Homo sapiens) (UniProt Q99828). In words: Primary qHTS for Identification of Calcium Integrin Binding Protein 1 (CIB1) Competitor (AID 1508620). The settings on record: CIB1-GST / FITC-alphaIIb peptide fluorescence polarization; series mostly up to 114 µM. An outline of the steps:
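CIB1-GST (1 uM final) and compound incubated 15 min at room temperature before adding FITC-alphaIIb peptide tracer (100 nM final). Competition for binding read by fluorescence polarization (ex 480, em 540) after another 15 min at room temperature.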

Assay [17] can be described thus: Primary qHTS for small molecule stabilizers of the endoplasmic reticulum resident proteome: Secreted ER Calcium Modulated Protein (SERCaMP) assay (AID 1508630). Note: % is set by controls: 0 for no effect and ±100 for the full control effect. To be noted: SH-SY5Y GLuc-SERCaMP (Gaussia luciferase released on ER calcium loss) secretion, thapsigargin, luminescence; series mostly up to 38.4 µM. The method in brief: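 The SH-SY5Y reporter protocol was run at 3 concentrations up to 38.3 uM (primary) or 11 concentrations (follow-up): 16 h compound, 100 nM thapsigargin for 4 h, then extracellular luciferase luminescence.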

For assay [18], the target named is N-terminal Xaa-Pro-Lys N-methyltransferase 1 (Homo sapiens) (UniProt Q9BV86). The assay is described as follows: Confirmatory qHTS for Inhibitors of N-terminal methyltransferase 1 (NTMT1): MTaseGlo Assay (AID 1645874).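 Note: luminescence from SAH made as NTMT1 methylates SPKRIA peptide using SAM; 0% = DMSO control and -100% = no-enzyme control; nearly all actives have a fitted effect of over 65% in size.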 The settings on record: NTMT1 enzyme, MTase-Glo SAH luminescence; series mostly up to 100 µM. An outline of the steps: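 Inhibition was derived from luminescence after SAH-to-ATP conversion, scaled between no-enzyme and DMSO wells, then fitted by 4-parameter Hill. Conditions: 125 nM NTMT1, 100 uM SAM, 1 uM SPKRIA, 30 min RT.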
Chain of N-terminal Xaa-Pro-Lys N-methyltransferase 1 (Homo sapiens) (Q9BV86 whole entry, looked up): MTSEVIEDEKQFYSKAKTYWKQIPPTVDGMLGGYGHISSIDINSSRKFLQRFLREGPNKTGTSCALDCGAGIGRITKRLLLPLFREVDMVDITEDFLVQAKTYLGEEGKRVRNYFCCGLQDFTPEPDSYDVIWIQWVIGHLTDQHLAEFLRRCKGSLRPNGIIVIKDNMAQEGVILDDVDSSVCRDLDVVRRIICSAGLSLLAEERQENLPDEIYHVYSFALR

Chain of Dual specificity protein kinase CLK4 (Homo sapiens) (Q9HAZ1 whole entry, looked up): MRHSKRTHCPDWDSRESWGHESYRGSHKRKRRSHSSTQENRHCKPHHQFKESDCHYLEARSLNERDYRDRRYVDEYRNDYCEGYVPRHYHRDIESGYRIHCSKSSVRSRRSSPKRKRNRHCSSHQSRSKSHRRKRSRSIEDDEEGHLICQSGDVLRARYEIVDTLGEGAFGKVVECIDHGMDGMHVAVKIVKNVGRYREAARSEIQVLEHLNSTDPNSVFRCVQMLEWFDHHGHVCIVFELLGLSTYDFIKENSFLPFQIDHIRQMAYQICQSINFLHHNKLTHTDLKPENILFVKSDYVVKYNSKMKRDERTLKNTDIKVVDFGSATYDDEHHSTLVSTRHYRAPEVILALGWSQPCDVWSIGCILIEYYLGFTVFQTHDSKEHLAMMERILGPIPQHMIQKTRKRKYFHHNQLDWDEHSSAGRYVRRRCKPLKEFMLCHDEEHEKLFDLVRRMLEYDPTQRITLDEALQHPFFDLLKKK
Chain of Calcium and integrin-binding protein 1 (Homo sapiens) (Q99828 whole entry, looked up): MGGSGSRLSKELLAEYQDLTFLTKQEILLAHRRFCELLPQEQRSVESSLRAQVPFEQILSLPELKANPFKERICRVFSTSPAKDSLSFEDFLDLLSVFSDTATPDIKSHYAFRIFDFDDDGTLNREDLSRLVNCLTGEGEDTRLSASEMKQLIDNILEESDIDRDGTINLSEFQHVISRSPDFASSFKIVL
Chain of Glucocorticoid receptor (Homo sapiens) (P04150 whole entry, looked up, the tested form may be a part): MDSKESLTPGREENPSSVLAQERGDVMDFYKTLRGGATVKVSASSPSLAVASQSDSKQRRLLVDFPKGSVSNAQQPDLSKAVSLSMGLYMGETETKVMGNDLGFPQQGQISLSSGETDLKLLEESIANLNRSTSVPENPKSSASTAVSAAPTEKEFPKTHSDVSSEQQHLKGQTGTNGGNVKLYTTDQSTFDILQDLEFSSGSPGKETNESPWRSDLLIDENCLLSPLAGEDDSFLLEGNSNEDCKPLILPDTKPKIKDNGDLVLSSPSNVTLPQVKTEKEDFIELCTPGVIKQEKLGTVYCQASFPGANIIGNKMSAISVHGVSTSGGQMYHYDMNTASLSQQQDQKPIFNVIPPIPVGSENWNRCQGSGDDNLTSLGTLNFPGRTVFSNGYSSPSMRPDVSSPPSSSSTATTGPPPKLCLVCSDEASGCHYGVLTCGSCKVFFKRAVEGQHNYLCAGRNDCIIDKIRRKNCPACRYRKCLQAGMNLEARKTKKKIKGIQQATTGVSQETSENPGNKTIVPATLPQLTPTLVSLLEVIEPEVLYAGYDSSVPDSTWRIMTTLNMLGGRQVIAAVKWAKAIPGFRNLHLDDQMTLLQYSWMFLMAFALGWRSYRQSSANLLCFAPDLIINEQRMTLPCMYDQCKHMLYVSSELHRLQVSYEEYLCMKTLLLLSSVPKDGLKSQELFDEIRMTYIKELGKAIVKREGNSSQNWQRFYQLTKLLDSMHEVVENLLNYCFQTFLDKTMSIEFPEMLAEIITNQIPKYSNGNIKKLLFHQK
Chain of Cytochrome P450 3A4 (Homo sapiens) (P08684 whole entry, looked up): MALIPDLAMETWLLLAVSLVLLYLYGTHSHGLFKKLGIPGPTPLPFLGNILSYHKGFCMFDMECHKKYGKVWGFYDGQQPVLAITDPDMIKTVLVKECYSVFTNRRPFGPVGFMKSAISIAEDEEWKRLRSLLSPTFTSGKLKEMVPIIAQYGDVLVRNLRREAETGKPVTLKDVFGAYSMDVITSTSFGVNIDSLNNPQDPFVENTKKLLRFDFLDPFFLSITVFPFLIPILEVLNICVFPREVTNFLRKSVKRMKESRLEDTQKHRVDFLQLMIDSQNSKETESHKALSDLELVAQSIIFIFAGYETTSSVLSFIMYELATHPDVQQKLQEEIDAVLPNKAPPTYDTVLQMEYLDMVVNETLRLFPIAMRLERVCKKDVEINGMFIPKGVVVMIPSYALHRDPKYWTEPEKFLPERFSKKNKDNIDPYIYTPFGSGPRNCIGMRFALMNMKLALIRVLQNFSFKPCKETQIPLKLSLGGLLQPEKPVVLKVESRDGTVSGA
Chain of Ubiquitin carboxyl-terminal hydrolase 1 (Homo sapiens) (O94782 whole entry, looked up): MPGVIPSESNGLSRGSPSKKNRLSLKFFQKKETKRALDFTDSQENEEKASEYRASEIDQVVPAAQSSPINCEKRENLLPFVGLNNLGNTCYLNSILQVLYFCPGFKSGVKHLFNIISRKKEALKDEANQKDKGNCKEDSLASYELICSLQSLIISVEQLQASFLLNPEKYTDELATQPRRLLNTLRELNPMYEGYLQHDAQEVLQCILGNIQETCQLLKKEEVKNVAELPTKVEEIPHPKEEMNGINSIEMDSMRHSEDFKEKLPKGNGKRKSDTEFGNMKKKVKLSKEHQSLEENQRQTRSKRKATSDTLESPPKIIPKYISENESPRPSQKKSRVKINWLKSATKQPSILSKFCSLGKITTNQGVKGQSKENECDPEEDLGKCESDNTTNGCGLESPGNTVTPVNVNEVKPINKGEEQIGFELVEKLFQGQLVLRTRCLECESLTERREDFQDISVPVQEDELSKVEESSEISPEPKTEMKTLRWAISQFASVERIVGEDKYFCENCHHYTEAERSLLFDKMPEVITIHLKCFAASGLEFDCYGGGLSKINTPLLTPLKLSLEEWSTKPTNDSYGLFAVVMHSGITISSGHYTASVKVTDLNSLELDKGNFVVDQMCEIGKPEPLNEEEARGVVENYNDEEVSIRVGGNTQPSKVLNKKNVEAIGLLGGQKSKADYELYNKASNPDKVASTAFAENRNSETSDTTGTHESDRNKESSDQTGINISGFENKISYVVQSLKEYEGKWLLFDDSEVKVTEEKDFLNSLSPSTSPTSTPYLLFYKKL
Chain of Cytochrome P450 2D6 (Homo sapiens) (P10635 whole entry, looked up): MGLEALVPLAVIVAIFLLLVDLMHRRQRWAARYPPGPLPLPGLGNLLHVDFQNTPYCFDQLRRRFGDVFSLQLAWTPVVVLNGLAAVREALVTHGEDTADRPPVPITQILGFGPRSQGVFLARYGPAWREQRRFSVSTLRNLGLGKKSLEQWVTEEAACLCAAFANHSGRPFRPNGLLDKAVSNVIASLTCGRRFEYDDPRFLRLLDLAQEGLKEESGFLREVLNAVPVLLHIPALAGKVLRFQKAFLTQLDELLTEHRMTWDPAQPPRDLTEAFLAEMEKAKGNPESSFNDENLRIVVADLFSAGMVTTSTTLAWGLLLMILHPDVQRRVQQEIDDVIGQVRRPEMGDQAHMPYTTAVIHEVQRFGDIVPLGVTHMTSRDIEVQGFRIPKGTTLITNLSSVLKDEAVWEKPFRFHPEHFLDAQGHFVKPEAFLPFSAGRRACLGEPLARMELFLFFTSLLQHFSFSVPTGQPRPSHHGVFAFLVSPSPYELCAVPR
Chain of Cytochrome P450 1A2 (Homo sapiens) (P05177 whole entry, looked up): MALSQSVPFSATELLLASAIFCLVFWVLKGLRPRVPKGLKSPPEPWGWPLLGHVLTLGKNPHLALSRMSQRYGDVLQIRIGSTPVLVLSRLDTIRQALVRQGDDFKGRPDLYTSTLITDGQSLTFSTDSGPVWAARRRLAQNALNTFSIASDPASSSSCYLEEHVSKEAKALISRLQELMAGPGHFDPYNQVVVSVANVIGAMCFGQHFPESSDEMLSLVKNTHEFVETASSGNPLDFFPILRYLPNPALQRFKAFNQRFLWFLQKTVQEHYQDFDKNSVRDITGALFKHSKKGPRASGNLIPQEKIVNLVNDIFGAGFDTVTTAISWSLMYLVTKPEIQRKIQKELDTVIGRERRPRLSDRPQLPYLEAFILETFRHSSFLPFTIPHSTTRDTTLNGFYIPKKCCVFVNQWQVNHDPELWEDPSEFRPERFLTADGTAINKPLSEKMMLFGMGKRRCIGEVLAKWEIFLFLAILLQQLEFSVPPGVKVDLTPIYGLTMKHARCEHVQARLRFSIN
Chain of Lysosomal acid glucosylceramidase (Homo sapiens) (P04062 whole entry, looked up): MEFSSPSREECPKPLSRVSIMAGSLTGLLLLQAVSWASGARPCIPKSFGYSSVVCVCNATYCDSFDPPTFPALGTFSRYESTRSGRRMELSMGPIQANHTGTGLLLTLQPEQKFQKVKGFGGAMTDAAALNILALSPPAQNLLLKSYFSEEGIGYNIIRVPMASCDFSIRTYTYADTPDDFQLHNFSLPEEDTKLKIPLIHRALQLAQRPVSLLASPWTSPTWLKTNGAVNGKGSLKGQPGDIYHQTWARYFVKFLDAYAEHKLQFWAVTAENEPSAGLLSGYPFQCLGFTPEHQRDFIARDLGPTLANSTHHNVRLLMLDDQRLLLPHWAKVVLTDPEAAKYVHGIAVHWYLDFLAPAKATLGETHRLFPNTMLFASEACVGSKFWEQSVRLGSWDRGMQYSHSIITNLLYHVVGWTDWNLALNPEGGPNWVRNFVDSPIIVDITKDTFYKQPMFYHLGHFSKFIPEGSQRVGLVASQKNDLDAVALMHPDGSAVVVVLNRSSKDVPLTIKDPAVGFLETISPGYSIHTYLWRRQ

In the case of `Clc1ccccc1-c1ccc2ncnc(NCc3cccnc3)c2c1`, the Potency was above 11.4 µM in assay [1]; 0.158 µM (active) in assay [3]; above 46 µM in assay [6]; above 46 µM in assay [7]; 2 µM (active) in assay [9]; 6.31 µM (active) in [11]. For the same compound, the results for the Potency in assay [12], in assay [13] and in assay [14] were 10 µM (active), 11.2 µM (active) and 10 µM (active), respectively. Besides, the activity change, negative = inhibition was 2.12% in assay [2] and 13.8% in assay [4]. Besides, the activity, negative = inhibition in [5] was -5.2%. Moreover, in [8], the compound was classed as inactive. Besides, the Potency entry in assay [10], in assay [15], in [16] and in assay [17] was “inactive” in each case.

Regarding `NC(=O)C1CCN(c2nc(-c3ccc4c(c3)CCO4)cs2)CC1`, the Potency entry in assay [16] and in [18] was “inactive” throughout.
